The source made the active and inactive calls. The calls were made as follows: active = hit-call score of the fitted dose curve at least 0.9, where 1 is the maximum; inactive = score below 0.9.
Experiment: ATG_CMV_CIS: Attagene CIS-FACTORIAL HepG2 Assay for human CMV (Internal Marker) (AID 2282928);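 also: endpoint acts as a background internal control marker rather than a target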
Settings: HepG2 CMV promoter reporter, transcription factor profiling; actives raise or lower the signal
How it was run: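 After transient transfection of HepG2 with reporter transcription units driven by cis-regulatory promoters, cells receive test chemical for 24 h. Labeled reporter amplicons, digested with HpaI, are sized and quantified by capillary electrophoresis against DMSO.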

| Compound | outcome | AC50 |
| --- | --- | --- |
| C=C(C)C(=O)OCCO | inactive |  |
| C1=Cc2ccccc2C1 | inactive |  |
| CCOC(=O)CC | inactive |  |
| CCC(=O)Oc1ccc(/C(CC)=C(\CC)c2ccc(OC(=O)CC)cc2)cc1 | inactive |  |
| CO[Si](CCC1CCC2OC2C1)(OC)OC (stereo not given) | inactive |  |
| CCCCCC/C=C\CCCCCCCC(=O)O | inactive |  |
| Cc1cc(=O)n(-c2ccccc2)n1C | inactive |  |
| FC(F)(F)C(=NOCC1OCCO1)c1ccc(Cl)cc1 | inactive |  |
| CCOC(=O)N1CCC(=C2c3ccc(Cl)cc3CCc3cccnc32)CC1 |  | 7.56 µM (active) |
| COc1cc(C)ccc1C(C)C | inactive |  |
| CCCCCCCOC(=O)CCC | inactive |  |
| Cc1ccc(C(C)c2ccc(C)c(C)c2)cc1C |  | 40.9 µM (active) |
| O=C(/C=C/C=C/c1ccc2c(c1)OCO2)N1CCCCC1 | inactive |  |
| CC(C)=CCC[C@H](C)CCO | inactive |  |
| O=C1CCCCCCCCCCC(=O)OCCO1 | inactive |  |
| COCC(C)N (stereo not given) | inactive |  |
| CC(=O)[C@@]1(O)CC[C@H]2[C@@H]3C[C@H](C)C4=CC(=O)C=C[C@]4(C)[C@@]3(F)[C@@H](O)C[C@@]21C | inactive |  |
| CC(C)CC(O)Cc1ccccc1 (stereo not given) | inactive |  |
| CCCCOCCOC(=O)COc1nc(Cl)c(Cl)cc1Cl | inactive |  |
| COC(=O)/C=C\C(=O)O | inactive |  |

| Compound | outcome | AC50 |
| --- | --- | --- |
| C=C[Si](OC(C)=O)(OC(C)=O)OC(C)=O | inactive |  |
| Cc1c(C)c([N+](=O)[O-])c(C(C)(C)C)c([N+](=O)[O-])c1C | inactive |  |
| O=[N+]([O-])C1(Br)COCOC1 | inactive |  |
| CC(C)=CC1CC(C)CCO1 (stereo not given) | inactive |  |
| Nc1ccc(-c2ccc(F)cc2)cc1 | inactive |  |
| FC(F)=C(F)OC(F)(F)C(F)(F)C(F)(F)F | inactive |  |
| CCCOC(=O)CCCCC(=O)OCCC | inactive |  |
| OCCN(CCO)c1ccccc1 | inactive |  |
| O=C(O)c1cc(Cl)cc([N+](=O)[O-])c1Cl | inactive |  |
| CCCCC(CC)COC(=O)c1ccccc1O (stereo not given) | inactive |  |
| CCc1nccnc1C | inactive |  |
| CC(=O)Nc1ccc2c(c1)Cc1cc(NC(C)=O)ccc1-2 | inactive |  |
| OCCCS | inactive |  |
| Cc1cccc(OCCOc2cccc(C)c2)c1 | inactive |  |
| Cc1ccc([N+](=O)[O-])cc1S(=O)(=O)O | inactive |  |
| COC(=O)c1cc(Cl)ccc1[N+](=O)[O-] | inactive |  |
| Cc1oncc1C(=O)Nc1ccc(C(F)(F)F)cc1 | inactive |  |
| CC(C)c1ccc2cc(C(C)C)ccc2c1 |  | 45.5 µM (active) |
| C=CC(=O)OCCOC(=O)C=C |  | 27.2 µM (active) |
| CCCCCCCCCCCCCOP(=O)(O)O | inactive |  |

Experiment: ATG_DR4_LXR_CIS: Attagene CIS-FACTORIAL HepG2 Assay for human Liver X Receptor (LXR), DR4 submotif (AID 2282929)
Settings: HepG2 Attagene DR4 cis-reporter, mRNA transcription; actives raise or lower the signal
How it was run: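 HepG2 cells transiently transfected with cis-promoter-driven multiplexed reporter units (DR4 element) were dosed for 24 h. Reporter mRNA was quantified by RT-PCR, fluorescent primer extension, HpaI digestion and capillary electrophoresis; bidirectional fitting versus DMSO baseline.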

| Compound | outcome | AC50 |
| --- | --- | --- |
| C=C(C)C(=O)OCCO | inactive |  |
| C1=Cc2ccccc2C1 | inactive |  |
| CCOC(=O)CC | inactive |  |
| CCC(=O)Oc1ccc(/C(CC)=C(\CC)c2ccc(OC(=O)CC)cc2)cc1 |  | 6.03 µM (active) |
| CO[Si](CCC1CCC2OC2C1)(OC)OC (stereo not given) | inactive |  |
| CCCCCC/C=C\CCCCCCCC(=O)O |  | 27.3 µM (active) |
| Cc1cc(=O)n(-c2ccccc2)n1C | inactive |  |
| FC(F)(F)C(=NOCC1OCCO1)c1ccc(Cl)cc1 |  | 38.1 µM (active) |
| CCOC(=O)N1CCC(=C2c3ccc(Cl)cc3CCc3cccnc32)CC1 |  | 9.1 µM (active) |
| COc1cc(C)ccc1C(C)C | inactive |  |
| CCCCCCCOC(=O)CCC | inactive |  |
| Cc1ccc(C(C)c2ccc(C)c(C)c2)cc1C |  | 117 µM (active) |
| O=C(/C=C/C=C/c1ccc2c(c1)OCO2)N1CCCCC1 |  | 72.6 µM (active) |
| CC(C)=CCC[C@H](C)CCO | inactive |  |
| O=C1CCCCCCCCCCC(=O)OCCO1 | inactive |  |
| COCC(C)N (stereo not given) | inactive |  |
| CC(=O)[C@@]1(O)CC[C@H]2[C@@H]3C[C@H](C)C4=CC(=O)C=C[C@]4(C)[C@@]3(F)[C@@H](O)C[C@@]21C | inactive |  |
| CC(C)CC(O)Cc1ccccc1 (stereo not given) | inactive |  |
| CCCCOCCOC(=O)COc1nc(Cl)c(Cl)cc1Cl | inactive |  |
| COC(=O)/C=C\C(=O)O | inactive |  |

| Compound | outcome | AC50 |
| --- | --- | --- |
| C=C[Si](OC(C)=O)(OC(C)=O)OC(C)=O | inactive |  |
| Cc1c(C)c([N+](=O)[O-])c(C(C)(C)C)c([N+](=O)[O-])c1C | inactive |  |
| O=[N+]([O-])C1(Br)COCOC1 | inactive |  |
| CC(C)=CC1CC(C)CCO1 (stereo not given) | inactive |  |
| Nc1ccc(-c2ccc(F)cc2)cc1 | inactive |  |
| FC(F)=C(F)OC(F)(F)C(F)(F)C(F)(F)F | inactive |  |
| CCCOC(=O)CCCCC(=O)OCCC | inactive |  |
| OCCN(CCO)c1ccccc1 | inactive |  |
| O=C(O)c1cc(Cl)cc([N+](=O)[O-])c1Cl | inactive |  |
| CCCCC(CC)COC(=O)c1ccccc1O (stereo not given) | inactive |  |
| CCc1nccnc1C | inactive |  |
| CC(=O)Nc1ccc2c(c1)Cc1cc(NC(C)=O)ccc1-2 | inactive |  |
| OCCCS | inactive |  |
| Cc1cccc(OCCOc2cccc(C)c2)c1 | inactive |  |
| Cc1ccc([N+](=O)[O-])cc1S(=O)(=O)O | inactive |  |
| COC(=O)c1cc(Cl)ccc1[N+](=O)[O-] | inactive |  |
| Cc1oncc1C(=O)Nc1ccc(C(F)(F)F)cc1 | inactive |  |
| CC(C)c1ccc2cc(C(C)C)ccc2c1 | inactive |  |
| C=CC(=O)OCCOC(=O)C=C |  | 27.4 µM (active) |
| CCCCCCCCCCCCCOP(=O)(O)O | inactive |  |

— PubChem BioAssay (EPA / NIEHS)
